# SMARCA2 act = increases SMARCA2 function in MMTV reporter cells. MG213 cells, MMTV-luciferase reporter, dexamethasone, overnight. activation, % at 9.1 µM. 1% of 370,000 active. AID 652017; in the data active = activation above about 7.8%;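 also: 0% = vehicle wells and 100% = reference activator wells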
# ssDAF12 agonist = activates DAF-12 receptor from parasite S. stercoralis; HEK293 ssDAF-12/GRIP1 lit1-tk-luc reporter, luminescence; % of 3 µM dafachronic acid response; 1% of 370,000 active; activation, % at 6.8 µM;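 active = activation above the mean over all tested compounds plus 3 SD, cut at about 0.9% in these data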;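 also: 0% = DMSO-only wells and 100% = 3 µM delta7-dafachronic acid wells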
# hcDAF12 agonist = activates DAF-12 receptor from parasite H. contortus; HEK293 hcDAF-12 lit1-tk-luc reporter, luminescence; 0% DMSO, 100% Δ7-dafachronic acid; activation, % at 6.8 µM; 1.4% of 370,000 active; AID 652067;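 active = activation above the mean of all tested compounds plus 3 SD, cut at about 5.5% in these data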;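 also: 100% = response to 3 µM Δ7-dafachronic acid high control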
# hgDAF12 agonist = agonists of H. glycines DAF-12 nuclear receptor | HEK293 GAL4-hgDAF12 UAS-luciferase reporter, agonist luminescence; normalized to butyrate control | 1.8% of 370,000 active | activation, % at 6.8 µM;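 active = activation above a cutoff set at the mean of all screened compounds plus 3 SD, cut at about 10% in these data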;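 also: 0% = DMSO wells and 100% = sodium butyrate wells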
# DAX1 inh-1 = NR0B1 (DAX1) inhibition; 0.99% of 340,000 active; HEK293 Gal4-DAX1 luciferase reporter, luminescence; inhibition, % at 6.75 µM; P51843;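 active = inhibition above the mean over all tested compounds plus 3 SD, cut at about 4.2% in these data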;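 also: 0% = DAX1-transfected cells with DMSO and 100% = empty-vector control cells with DMSO; inhibition shows as a rise in luminescence from relieved DAX1 repression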
# DAX1 inh-2 = inhibitors of DAX1 repression of SF-1 activated StAR promoter; HEK293T StAR-luciferase reporter, SF-1/DAX-1 repression relief; inhibition, % at 6.8 µM; 1.1% of 370,000 active;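 active = inhibition above the mean over all tested compounds plus 3 SD, cut at about 3.6% in these data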;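 also: 0% = DAX-1 cells with DMSO and 100% = cells lacking DAX-1 with DMSO; higher inhibition means more luminescence from relief of DAX-1 repression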
# DAX1 inh confirm = NR0B1 (human) inhibition, confirmation; shares compounds with DAX1 inh-2; HEK293T StAR-promoter luciferase reporter, SF-1/DAX-1 repression; inhibition, % at 6.8 µM; 87% of 2,400 active;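 active = inhibition above the average of every tested compound plus 3 SD, cut at about 3.8% in these data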;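 also: 0% = DAX-1 cells with DMSO and 100% = no DAX-1 control cells with DMSO; active compounds raise luminescence by relieving repression of the StAR reporter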
# Target sequence (P51843 whole entry, looked up): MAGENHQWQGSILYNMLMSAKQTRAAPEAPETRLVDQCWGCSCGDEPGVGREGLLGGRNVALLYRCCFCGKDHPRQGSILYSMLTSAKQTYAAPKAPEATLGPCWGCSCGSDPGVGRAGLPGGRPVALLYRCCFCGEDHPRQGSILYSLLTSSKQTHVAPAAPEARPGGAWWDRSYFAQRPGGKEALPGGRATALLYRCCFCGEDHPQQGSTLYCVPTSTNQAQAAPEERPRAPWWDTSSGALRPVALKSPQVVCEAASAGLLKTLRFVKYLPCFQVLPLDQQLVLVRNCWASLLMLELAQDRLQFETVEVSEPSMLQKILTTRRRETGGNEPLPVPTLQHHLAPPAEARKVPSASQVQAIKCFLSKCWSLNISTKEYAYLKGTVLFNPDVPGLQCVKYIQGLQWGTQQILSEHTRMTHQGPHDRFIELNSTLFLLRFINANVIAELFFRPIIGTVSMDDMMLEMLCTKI
# SF1 AF2mut Luc = nonselective inhibitor or artifact in SF-1 mutant DAX1 counter-screen | shares compounds with DAX1 inh-2 | HEK293 StAR-luciferase, SF-1 AF2 mutant, luminescence | inhibition, % at 6.8 µM | 78% of 2,400 active | AID 652136;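 active = inhibition above the mean of all tested compounds plus 3 SD, cut at about 3% in these data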;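 also: 0% = DAX-1 transfected cells with DMSO and 100% = cells without DAX-1 with DMSO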
# LXRb hcDAF ctr = activates human LXR-beta, counter-screen for hcDAF-12 agonists; shares compounds with hcDAF12 agonist; HEK293 Gal4-LXR tk-luc reporter, luminescence, 24 h; normalized: DMSO 0%, positive control 100%; activation, % at 6.8 µM; 3,400 tested, under 10 active; AID 743027;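 active = mean percent activation of the reporter above a cutoff set as the average over tested compounds plus their standard deviation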
# hcDAF12 ag = confirmation of H. contortus DAF-12 agonists; shares compounds with hcDAF12 agonist; HEK293 hcDAF-12 lit1-tk-luc reporter, luminescence; % of Δ7-dafachronic acid response; activation, % at 6.8 µM; 61% of 3,400 active;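 active = mean activation across triplicate tests above the threshold derived from the earlier primary screen, cut at about 5.5% in these data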;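 also: 0% = DMSO only wells and 100% = 3 µM Δ7-dafachronic acid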
# hgDAF12 conf = confirmation of H. glycines DAF-12 agonists; shares compounds with hgDAF12 agonist; HEK293 GAL4-hgDAF12 luciferase reporter, agonist mode; percent of butyrate response; activation, % at 6.8 µM; 80% of 3,300 active; AID 743050;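 active = mean activation over triplicate wells above the hit cutoff derived from the earlier primary screen, cut at about 11% in these data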;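 also: 0% = DMSO low control and 100% = 2 mM sodium butyrate high control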
# LXR ag 2 = LXR-beta agonism as DAF-12 counter-screen; shares compounds with hgDAF12 agonist; HEK293 Gal4-LXR luciferase reporter, 24 h; activation, % at 6.8 µM; 3,300 tested, under 10 active; AID 743051;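 active = mean activation of the triplicate above a set limit carried over from the primary screen, none filed active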
# Starred values were filed as active, the others as inactive; x = no result shown. An excerpt weighted towards active compounds, which were near 4.8% of everything screened.
SMILES,SMARCA2 act,ssDAF12 agonist,hcDAF12 agonist,hgDAF12 agonist,DAX1 inh-1,DAX1 inh-2,DAX1 inh confirm,SF1 AF2mut Luc,LXRb hcDAF ctr,hcDAF12 ag,hgDAF12 conf,LXR ag 2
COc1cc(N)c(Cl)cc1NC(=O)c1ccccc1,-2.2,-0.7,-0.2,2.8,1.1,0.5,x,x,x,x,x,x
Cc1cc(N)n2nc(-c3ccccc3)cc2n1,5.8,1.7*,12.4*,20.1*,-1.1,5.8*,16.4*,8.2*,1.4,6.9*,18.9*,1.0
CCCCCC[C@H](CC)CN(C(=O)Oc1ccccc1)c1ccccc1,-4.3,-0.2,-1.5,-2.0,x,0.3,x,x,x,x,x,x
COC(=O)c1ccc2nc(C3CCCCC3)c(Cc3ccccc3OC)n2c1,-2.7,-0.3,-1.1,4.2,x,-0.3,x,x,x,x,x,x
COCc1cc(N2CCN(C(=O)OC(C)(C)C)C[C@H]2C)ccc1Br,-3.8,-1.4,-1.1,1.0,x,-1.2,x,x,x,x,x,x
Brc1ccc(-c2nc(-c3ccncc3)no2)o1,5.2,-1.6,-1.7,0.1,-0.2,0.6,x,x,x,x,x,x
CC1OC(OCC2OC(Oc3c(-c4ccc(O)cc4)oc4cc(O)cc(O)c4c3=O)C(O)C(O)C2O)C(O)C(O)C1O (configuration not stated),-1.9,-1.2,-0.1,0.1,1.3,-0.2,x,x,x,x,x,x
CCC(C)(C)NC(=S)Nc1ccc(-c2nc3ccc(C)cc3s2)cc1,0.9,0.9*,9.1*,20.2*,1.5,8.4*,16.4*,7.6*,0.9,5.7*,19.2*,1.0
COc1ccccc1NC(=O)CSc1nnc(-c2ccc(C)cc2)o1,5.6,-0.3,4.1,13.8*,0.7,6.3*,14.6*,8.3*,x,x,17.5*,1.0
CCOCCn1c(SCc2ccccc2)nc2c1c(=O)[nH]c(=O)n2C,-1.2,-1.0,-1.7,-0.9,-1.3,-0.4,x,x,x,x,x,x
COc1cccc(-c2nc3nc(C)cc(C)n3c2Nc2ccc3c(c2)OCCO3)c1,0.5,-0.5,0.8,9.9,x,1.1,x,x,x,x,x,x
Clc1ccccc1Nc1nc2ccccc2o1,6.0,1.2*,11.0*,13.4*,1.4,9.3*,13.7*,9.0*,1.4,10.4*,23.1*,1.0
COc1ccc2c(c1)CCCN2C(=O)C1CCCN(S(=O)(=O)c2ccccc2)C1 (configuration not stated),-5.7,-1.2,-4.3,-2.7,x,-1.4,x,x,x,x,x,x
C=CCn1c(SCC(=O)Nc2ccccc2-c2ccccc2)nnc1-c1ccccc1,-5.6,-1.3,-0.1,2.5,x,2.8,x,x,x,x,x,x
O=C(Nc1ccc2sccc2c1)c1ccc(Cl)s1,1.4,1.4*,14.9*,20.9*,2.1,9.0*,20.0*,10.6*,2.0,12.2*,22.9*,1.5
Cc1ccc2nc(-c3ccccc3N)[nH]c2c1,6.6,0.9,9.2*,22.3*,-1.0,5.1*,14.4*,5.9*,1.7,10.0*,19.5*,1.4
COc1cccc(C(=O)/C=C2\Sc3ccccc3N2C)c1,7.0,2.6*,13.0*,28.2*,1.1,5.4*,11.4*,10.0*,1.7,9.1*,21.6*,1.0
COC(=O)[C@]12C[C@H](CC(=O)NCc3ccccc3)C(=O)N(Cc3ccc(Cl)cc3Cl)C1=C[C@H](C1CCCC1)O[C@@H]2C,-2.8,-1.0,-0.7,-0.8,x,-1.6,x,x,x,x,x,x

# Screening data (PubChem)
